# The full ranking holds about 33,000 sequences; the median of “E-score (-0.5 to 0.5)” is about -0.015, and the highest 2% start at about 0.3. Many of the other results were omitted from the sample, so the highest values are more common in it than they were.
# Target: T1, Abf1 (UniProt P14164)
# T1 sequence: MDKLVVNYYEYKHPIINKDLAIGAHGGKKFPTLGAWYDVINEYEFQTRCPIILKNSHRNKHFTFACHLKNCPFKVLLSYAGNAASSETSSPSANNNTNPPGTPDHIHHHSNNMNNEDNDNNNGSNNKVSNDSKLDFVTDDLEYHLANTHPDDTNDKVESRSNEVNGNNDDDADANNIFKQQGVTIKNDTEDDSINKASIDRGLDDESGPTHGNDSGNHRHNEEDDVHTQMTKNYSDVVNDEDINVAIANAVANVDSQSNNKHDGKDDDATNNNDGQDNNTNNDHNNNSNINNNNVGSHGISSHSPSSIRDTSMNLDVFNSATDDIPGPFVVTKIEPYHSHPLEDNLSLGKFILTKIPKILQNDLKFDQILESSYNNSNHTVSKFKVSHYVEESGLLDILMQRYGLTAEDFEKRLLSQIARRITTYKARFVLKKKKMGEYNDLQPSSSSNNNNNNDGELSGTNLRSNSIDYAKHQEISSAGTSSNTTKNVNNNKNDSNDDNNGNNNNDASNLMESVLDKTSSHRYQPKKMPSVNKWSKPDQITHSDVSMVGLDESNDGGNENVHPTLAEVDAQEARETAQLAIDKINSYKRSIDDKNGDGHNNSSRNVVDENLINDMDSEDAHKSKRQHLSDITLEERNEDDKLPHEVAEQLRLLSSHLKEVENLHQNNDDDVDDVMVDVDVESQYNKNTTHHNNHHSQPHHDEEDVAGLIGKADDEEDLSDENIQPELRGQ
# Test: PBM E-score (8-mer binding enrichment) (E-score (-0.5 to 0.5)); higher = stronger / more preferred TF binding
# Conditions: protein concentration: 200 nM; construct: GST-full length
# Procedure: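 Universal 'all 10-mer' protein binding microarrays (Agilent AMADID 015681) probed with GST-tagged S. cerevisiae TFs (full-length or DBD) made by in vitro transcription/translation (PURExpress), about 100-200 nM. Bound TF was detected with fluorescent anti-GST. Each ungapped 8-mer (which stands for itself and its reverse complement) is scored by the PBM enrichment score (E-score), a modified Wilcoxon-Mann-Whitney statistic from -0.5 to +0.5, computed with the Universal PBM Analysis Suite. Scale: above 0.35 generally sequence-specific binding.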
row,Sequence,PBM E-score
1,CGAGCTTA,-0.0534
2,GCCGTTGA,0.173
3,CTATCATA,0.143
4,ATCACGGC,0.35
5,GAATGACA,0.311
6,ATTGATGC,0.0481
7,AGCTACCG,-0.0848
8,TACGAAGA,0.334
9,GGGACGTA,0.159
10,ACGCACGA,0.389
11,AATGTCAC,0.416
12,ATTTTTTA,0.193
13,GGCCATCA,-0.255
14,ACCGTACC,0.118
15,AGTGACGG,0.1
16,TCGATAAA,0.207
17,ATTGTGGG,-0.127
18,GAATCGTC,0.239
19,GTCACTAA,0.393
20,CATCACCA,0.176
21,TTACGTAA,0.196
22,CTACACGA,0.247
23,GCATATCA,0.319
24,GTAAACCA,-0.0676
25,AATCACTC,0.224

row,Sequence,PBM E-score
1,ACCCTCGA,-0.17
2,CACTCGGC,-0.0263
3,ATGGACTC,-0.134
4,CGTTACAA,0.195
5,CTGCCGTA,0.122
6,GGCGTCAA,-0.206
7,GAAACCGC,-0.15
8,ATTATCAC,0.434
9,AGATCACA,0.138
10,GCACGACA,0.338
11,ACAACGCC,0.13
12,ATTGTCAA,-0.0577
13,ACGGCAAT,0.277
14,GCTAAAGC,-0.16
15,ACCGTAAG,0.226
16,AATACGGC,0.32
17,ACGTCACG,0.326
18,ACGTACCA,0.0604
19,AATCGCGA,0.176
20,ATAAGTGA,0.3
21,ACAGAATC,-0.0766
22,CTGTCTGC,-0.243
23,CCGTGCAC,0.31
24,AATCCAGG,0.0662
25,GGCTTTAC,-0.225

row,Sequence,PBM E-score
1,ACTCGTGA,0.162
2,CGGCGTTC,-0.0709
3,GCGACAGA,-0.0736
4,GGTGACAC,0.238
5,GGGCTCTA,-0.22
6,TAACGATA,0.36
7,ACATACTA,0.109
8,GTAGTCAA,0.106
9,ATATTAAA,0.33
10,AGTACGAG,0.00494
11,AACGTGAT,0.327
12,ATAATCAT,0.326
13,GTGTGACA,0.116
14,ACTGGCCG,-0.142
15,CACGATCC,0.0482
16,TATAAATA,0.257
17,ATACAGTG,0.011
18,ACTCTGAC,-0.0634
19,AAAACGAG,0.0711
20,CACACGAC,0.295
21,AATGTCAG,-0.169
22,CGTGTGAC,0.11
23,ATGACATG,0.358
24,TGCGACAA,0.0936
25,AGTTAACT,-0.0757

row,Sequence,PBM E-score
1,CACTTCAG,0.0421
2,GACGATTA,0.31
3,CCGTACAC,0.3
4,TAGCCGGA,-0.117
5,AAGAATCT,-0.115
6,ATCGTTTA,0.321
7,GCTGATAA,0.0596
8,GGGTGAAA,0.0485
9,GACGACGA,0.251
10,GACGGGAC,-0.171
11,CACTAATA,0.255
12,ACACGACA,0.368
13,GATATCAA,0.207
14,CGTGACGC,0.152
15,ATAAACGG,0.273
16,CGTGTCAG,0.27
17,CTCACCAG,-0.101
18,CCCACAAC,-0.0362
19,CTATCGTC,0.252
20,GAATGAGC,0.051
21,AGTATATC,0.0567
22,CCGAACGG,-0.0461
23,CAGCTTAA,-0.00327
24,AGTGACAC,0.382
25,GCAAAAAC,0.0419

row,Sequence,PBM E-score
1,GGACCCCC,-0.249
2,ACCCGAGT,-0.152
3,AACACTCG,-0.00319
4,ATCATTCG,0.332
5,ATCTATTC,0.114
6,AATTGACT,-0.00646
7,CGTGACAC,0.252
8,GCTCGTAA,0.118
9,CGTAGGAG,0.134
10,CCACTCTC,-0.22
11,GAGTGATC,0.327
12,CGCACGAG,0.156
13,CACGCAGC,0.00826
14,GGGTTTGA,0.121
15,AGTCAGCC,-0.181
16,TCTCATCA,0.145
17,TAATATTA,0.361
18,TCAGGCGA,0.0781
19,ATGTCAAG,-0.0386
20,GCCGTATA,0.379
21,CGTATCAC,0.281
22,AGTACGAT,0.106
23,AAACCGCG,-0.0683
24,ATGATCCA,0.0885
25,ATCTGTCA,0.212

row,Sequence,PBM E-score
1,CGTATACG,0.195
2,GAATTGGA,-0.016
3,CGTACGGC,0.396
4,AATAATTA,0.2
5,ATCACTGA,0.205
6,ACGTCTAA,0.196
7,ACCTGCGT,-0.045
8,CCCAAAAG,-0.135
9,ATGATAGG,0.116
10,ATGATCAG,0.269
11,GTAGCCCA,0.0106
12,AGATGACA,0.316
13,ACCGGACC,-0.113
14,CACTGATA,-0.056
15,AACGATCC,-0.00029
16,GAATGACC,0.0136
17,GCCGAAAA,0.173
18,CGTGACAG,0.319
19,ATGGTACA,-0.0607
20,CGAATGAA,-0.164
21,ACCAGTGG,-0.261
22,CCTACGAG,0.163
23,AAGACAAT,0.138
24,CGATCACA,0.161
25,CGCACCAA,-0.0891

row,Sequence,PBM E-score
1,AACACAAC,-0.029
2,CGAGACTC,0.0667
3,AAGTGAAA,-0.0619
4,ATGGTGGC,-0.387
5,ATCCCCGC,-0.211
6,AGTAGAAA,0.168
7,AAAGAGAG,-0.214
8,AGCACACC,-0.13
9,AGAGTGTG,-0.158
10,CCCAAAGG,-0.158
11,CACGTACA,0.0758
12,GTGTCGGA,0.0611
13,ATGTCACA,0.282
14,CGCCCGCG,-0.0644
15,ACACGGCA,0.294
16,CGTATAAC,0.366
17,GACTGCGA,-0.206
18,CTGACGTC,0.137
19,ACTGAAGT,-0.0998
20,AATAACGC,-0.118
21,CCTTCGTA,0.292
22,CCGTGCGC,0.218
23,AGGTGATA,0.357
24,CGTCGTGC,0.315
25,ATAATGAC,0.258

# From the supplement of paper PMC3334620
